7 compounds from PubChem BioAssay (EPA / NIEHS) can be followed below.

Structures are written as SMILES. Activity calls are given as the source filed them. Rule for the calls: active = hit-call score of the fitted dose curve at least 0.9, where 1 is the maximum; inactive = score below 0.9.

The nature of assay [1]: ATG_M_06_CIS: Attagene CIS-FACTORIAL HepG2 Assay for M06 Transcription Factor (Internal Marker) (AID 2282950). Particulars: HepG2 Attagene CIS-FACTORIAL M06 internal marker reporter; actives raise or lower the signal. The method in brief: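 Fluorescence-labelled RT-PCR products from cis-promoter reporter units, cut with HpaI and resolved by capillary electrophoresis, give the signal. Cells are human HepG2, dosed for 24 h. Serves as background control, fitted relative to DMSO.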

Assay [2] has as its target Hypoxia-inducible factor 1-alpha (Homo sapiens) (UniProt Q16665). Put plainly: ATG_HIF1a_CIS: Attagene CIS-FACTORIAL HepG2 Assay for human Hypoxia Inducible Factor 1 (HIF1A) (AID 2282951). The settings on record: HepG2 Attagene cis-factorial HIF1a reporter transcription; actives raise or lower the signal. The method in brief: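 RT-PCR/capillary electrophoresis fluorescence readout of reporter transcripts from endogenous-TF-driven cis elements in transfected HepG2 cells, 24 h exposure; activity fitted in both directions against DMSO controls.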

The target of assay [3] is Hepatocyte nuclear factor 6 (Homo sapiens) (UniProt Q9UBC0). Description: ATG_HNF6_CIS: Attagene CIS-FACTORIAL HepG2 Assay for human Hepatocyte Nuclear Factor 6 (HNF6) (AID 2282952). The settings on record: HepG2 Attagene cis-factorial HNF6 reporter transcription; actives raise or lower the signal. Summed up:
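HepG2 cells transiently transfected with cis-element-driven multiple reporter transcription units, dosed 24 h; reporter mRNA quantified by RT-PCR, FAM primer extension, HpaI digestion and capillary electrophoresis; bidirectional fit versus DMSO baseline.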

Assay [4] concerns the target Heat shock factor protein 1 (Homo sapiens) (UniProt Q00613). Put plainly: ATG_HSE_CIS: Attagene CIS-FACTORIAL HepG2 Assay for human Heat Shock Transcription Factor 1 (HSE) (AID 2282953). The settings on record: HepG2 HSE cis-reporter, Attagene RNA transcription; actives raise or lower the signal. Summed up: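 After a 24 h incubation with test chemical, transfected HepG2 cells were harvested for RNA; reporter transcripts were measured by RT-PCR and capillary electrophoresis. Values reflect gain or loss of signal relative to DMSO.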

Assay [5] in a line: ATG_MRE_CIS: Attagene CIS-FACTORIAL HepG2 Assay for human Metal Responsive Element (MRE) (AID 2282954). The settings on record: HepG2 MRE cis-reporter transcription, Attagene multiplex; actives raise or lower the signal. Summed up: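 After a 24 h chemical exposure, transiently transfected HepG2 cells yield RNA whose reporter sequences are amplified, FAM-labelled and sized by capillary electrophoresis. Curves are fitted bidirectionally relative to DMSO.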

A short description of assay [6]: ATG_PBREM_CIS: Attagene CIS-FACTORIAL HepG2 Assay for human Phenobarbital-responsive Enhancer Module (PBREM) (AID 2282955). Particulars: HepG2 PBREM cis-reporter, Attagene multiplexed transcription; actives raise or lower the signal. The method in brief:
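Reporter mRNA read by RT-PCR, 6-FAM primer extension, HpaI digestion and capillary electrophoresis. Transfected HepG2 cells, 24 h compound exposure. Gain or loss of signal fitted bidirectionally relative to DMSO baseline.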

The target in assay [7] is Paired box protein Pax-6 (Homo sapiens) (UniProt P26367). Description: ATG_Pax6_CIS: Attagene CIS-FACTORIAL HepG2 Assay for human Paired Box 6 (PAX6) (AID 2282956). The settings on record: HepG2 CIS-FACTORIAL PAX6 reporter transcription, RNA readout; actives raise or lower the signal. Summed up:
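Transient MRTU transfection of HepG2 → compound exposure 24 h → TriZol RNA, oligo(dT) RT → PCR, 6-FAM primer extension, HpaI cut → capillary electrophoresis; activity fitted both directions against DMSO.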

Assay [8] is described as follows: ATG_PXRE_CIS: Attagene CIS-FACTORIAL HepG2 Assay for human Pregnane X Receptor Element (PXRE) (AID 2282957). The settings on record: HepG2 Attagene CIS-FACTORIAL PXRE reporter, mRNA; actives raise or lower the signal. The method in brief:
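HepG2 cells transiently transfected with cis-regulated multiple reporter transcription units; endogenous factor activity measured as reporter mRNA 24 h after dosing. RT-PCR, fluorescent primer extension, HpaI digestion, capillary electrophoresis; bidirectional fit versus DMSO baseline.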

The nature of assay [9]: ATG_PPRE_CIS: Attagene CIS-FACTORIAL HepG2 Assay for human Peroxisome Proliferator-activated Response Element (PPRE) (AID 2282958). Particulars: HepG2 PPRE cis-element reporter, Attagene transcription factor profiling; actives raise or lower the signal. Summed up:
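Read-out: fluorescent reporter mRNA fragments resolved by capillary electrophoresis after RT-PCR. HepG2 cells carried transiently transfected PPRE-driven cis reporter constructs and were dosed for 24 h; gain or loss of signal fitted relative to DMSO.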

Assay [10] can be described thus: ATG_RORE_CIS: Attagene CIS-FACTORIAL HepG2 Assay for human RAR-related Orphan Receptor Element (RORE) (AID 2282959). The settings on record: HepG2 Attagene cis-factorial RORE reporter, mRNA; actives raise or lower the signal. Summed up: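 Readout: fluorescent reporter mRNA by RT-PCR plus capillary electrophoresis, 24 h after dosing transfected HepG2 cells. Endogenous transcription factor activity on a cis promoter element is measured. Gain or loss of signal fitted against DMSO.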

The nature of assay [11]: ATG_Sox_CIS: Attagene CIS-FACTORIAL HepG2 Assay for human SRY-box transcription factor (SOX) (AID 2282960). Particulars: HepG2 Attagene cis-factorial SOX reporter, mRNA; actives raise or lower the signal. The method in brief: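 Read-out: fluorescent RT-PCR products of SOX1-linked reporter transcripts resolved by capillary electrophoresis, fitted bidirectionally against DMSO. Transiently transfected HepG2 cells, 24 h after chemical exposure, endogenous transcription factor activity.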

The target of assay [12] is Transcription factor Sp1 (Homo sapiens) (UniProt P08047). Put plainly: ATG_Sp1_CIS: Attagene CIS-FACTORIAL HepG2 Assay for human Specificity Protein 1 (Sp1) (AID 2282961). Particulars: HepG2 Sp1 cis-reporter transcription, actives raise or lower the signal. Summed up: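 Read-out: fluorescence of 6-FAM-labeled, HpaI-digested RT-PCR products separated by capillary electrophoresis. HepG2 cells carried transfected cis-element reporter units and were exposed to chemicals for 24 h; gain or loss of signal fitted relative to DMSO.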
Chain of Transcription factor Sp1 (Homo sapiens) (P08047 whole entry, looked up): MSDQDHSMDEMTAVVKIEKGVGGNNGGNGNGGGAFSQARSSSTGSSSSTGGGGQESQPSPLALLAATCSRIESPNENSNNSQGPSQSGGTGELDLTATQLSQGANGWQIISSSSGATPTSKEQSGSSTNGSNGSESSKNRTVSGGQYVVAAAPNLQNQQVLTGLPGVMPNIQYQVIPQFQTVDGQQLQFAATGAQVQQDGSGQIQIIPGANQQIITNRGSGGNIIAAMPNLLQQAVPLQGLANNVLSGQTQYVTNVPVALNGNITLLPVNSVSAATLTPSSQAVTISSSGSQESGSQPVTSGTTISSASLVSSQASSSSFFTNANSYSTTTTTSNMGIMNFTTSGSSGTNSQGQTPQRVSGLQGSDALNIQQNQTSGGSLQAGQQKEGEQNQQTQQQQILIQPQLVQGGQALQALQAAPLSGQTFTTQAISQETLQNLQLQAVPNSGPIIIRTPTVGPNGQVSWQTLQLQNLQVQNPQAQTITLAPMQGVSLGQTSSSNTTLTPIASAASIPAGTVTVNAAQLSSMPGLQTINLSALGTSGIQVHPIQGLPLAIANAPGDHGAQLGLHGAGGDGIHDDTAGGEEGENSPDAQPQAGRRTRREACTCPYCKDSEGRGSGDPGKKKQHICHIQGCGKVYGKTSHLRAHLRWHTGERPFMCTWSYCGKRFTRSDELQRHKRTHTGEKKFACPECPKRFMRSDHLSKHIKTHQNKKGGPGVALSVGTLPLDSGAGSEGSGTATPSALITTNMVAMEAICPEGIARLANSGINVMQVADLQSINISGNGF

Assay [13] concerns the target Signal transducer and activator of transcription 3 (Homo sapiens) (UniProt P40763). Description: ATG_STAT3_CIS: Attagene CIS-FACTORIAL HepG2 Assay for human Signal Transducer and Activator of Transcription 3 (STAT3) (AID 2282963). The settings on record: HepG2, Attagene cis-factorial STAT3 reporter transcription; actives raise or lower the signal. Summed up: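 After a 24 h compound incubation, total RNA from MRTU-transfected HepG2 cells was converted to cDNA and reporter sequences PCR-amplified, labelled and profiled by capillary electrophoresis. Gain and loss of signal were referenced to DMSO.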

Assay [14] in a line: ATG_TA_CIS: Attagene CIS-FACTORIAL HepG2 Assay for human TA Basal Promoter (AID 2282964). The settings on record: HepG2 Attagene CIS-factorial TA basal promoter reporter; actives raise or lower the signal. The method in brief:
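Multiplexed mRNA reporter assay, HepG2, 24 h. Reporter cDNA amplified, 6-FAM primer-extended, HpaI-cut, CE-sized; DMSO = negative control and baseline.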

The nature of assay [15]: ATG_TCF_b_cat_CIS: Attagene CIS-FACTORIAL HepG2 Assay for human T-Cell-Factor with beta-catenin (TCF/b-cat) (AID 2282965). The settings on record: HepG2 TCF/beta-catenin cis-reporter transcription, actives raise or lower the signal. The method in brief: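 Measured: reporter mRNA in HepG2 transiently transfected with cis-promoter reporter units, 24 h after chemical addition. Fitting was bidirectional, DMSO as negative control.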

A short description of assay [16]: ATG_TAL_CIS: Attagene CIS-FACTORIAL HepG2 Assay for human TAL Basal Promoter (AID 2282966).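 Note: background control endpoint measuring basal TAL promoter reporter mRNA not a specific factor.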 Particulars: HepG2 Attagene cis-factorial TAL promoter reporter; actives raise or lower the signal. Summed up: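 HepG2 cells were transiently transfected with promoter-driven multiplexed reporter units and dosed for 24 h. Reporter mRNA was measured by RT-PCR with capillary electrophoresis fluorescence; bidirectional fits used DMSO as baseline, serving as a background control.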

Assay [17] is described as follows: ATG_VDRE_CIS: Attagene CIS-FACTORIAL HepG2 Assay for human Vitamin D Receptor Element (VDRE) (AID 2282968). The settings on record: HepG2 VDRE cis-reporter transcription, actives raise or lower the signal. Summed up: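 In transiently transfected HepG2 liver cells, gain or loss of reporter mRNA after 24 h exposure is scored relative to DMSO, using fluorescence detection by capillary electrophoresis of RT-PCR products.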

A short description of assay [18]: ATG_TGFb_CIS: Attagene CIS-FACTORIAL HepG2 Assay for human Transforming Growth Factor (TGF) (AID 2282967). Particulars: HepG2 Attagene CIS TGFb reporter, mRNA transcription; actives raise or lower the signal. Summed up: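 Transcript-level reporter readout: HepG2 transfectants, 24 h exposure, RNA to cDNA, reporter-specific PCR, fluorescent primer extension, capillary sizing against ROX standards. Gain- or loss-of-signal relative to DMSO.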

Assay [19] is described as follows: ATG_SREBP_CIS: Attagene CIS-FACTORIAL HepG2 Assay for human Sterol Regulatory Element Binding (SREBP) (AID 2282962). The settings on record: HepG2 Attagene cis-factorial SREBP reporter, mRNA; actives raise or lower the signal. Summed up: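 Transfected HepG2 (cis-regulated reporter library, endogenous TFs) → compound 24 h → total RNA → oligo(dT) RT → reporter-specific PCR → FAM primer extension, HpaI cut → CE fluorescence. Fit bidirectional vs DMSO.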

Chain of Paired box protein Pax-6 (Homo sapiens) (P26367 whole entry, looked up): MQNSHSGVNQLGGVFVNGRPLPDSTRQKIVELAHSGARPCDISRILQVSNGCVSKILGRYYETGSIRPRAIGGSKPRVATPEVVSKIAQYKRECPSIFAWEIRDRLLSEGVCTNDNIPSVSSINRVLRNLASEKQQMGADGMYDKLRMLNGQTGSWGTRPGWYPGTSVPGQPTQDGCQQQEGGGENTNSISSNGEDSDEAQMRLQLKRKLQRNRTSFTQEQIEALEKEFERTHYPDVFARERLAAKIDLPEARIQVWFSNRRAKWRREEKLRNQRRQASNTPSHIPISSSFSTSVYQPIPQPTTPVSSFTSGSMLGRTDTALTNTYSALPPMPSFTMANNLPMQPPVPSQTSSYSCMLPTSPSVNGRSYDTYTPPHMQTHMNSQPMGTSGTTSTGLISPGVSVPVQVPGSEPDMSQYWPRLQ
Chain of Signal transducer and activator of transcription 3 (Homo sapiens) (P40763 whole entry, looked up): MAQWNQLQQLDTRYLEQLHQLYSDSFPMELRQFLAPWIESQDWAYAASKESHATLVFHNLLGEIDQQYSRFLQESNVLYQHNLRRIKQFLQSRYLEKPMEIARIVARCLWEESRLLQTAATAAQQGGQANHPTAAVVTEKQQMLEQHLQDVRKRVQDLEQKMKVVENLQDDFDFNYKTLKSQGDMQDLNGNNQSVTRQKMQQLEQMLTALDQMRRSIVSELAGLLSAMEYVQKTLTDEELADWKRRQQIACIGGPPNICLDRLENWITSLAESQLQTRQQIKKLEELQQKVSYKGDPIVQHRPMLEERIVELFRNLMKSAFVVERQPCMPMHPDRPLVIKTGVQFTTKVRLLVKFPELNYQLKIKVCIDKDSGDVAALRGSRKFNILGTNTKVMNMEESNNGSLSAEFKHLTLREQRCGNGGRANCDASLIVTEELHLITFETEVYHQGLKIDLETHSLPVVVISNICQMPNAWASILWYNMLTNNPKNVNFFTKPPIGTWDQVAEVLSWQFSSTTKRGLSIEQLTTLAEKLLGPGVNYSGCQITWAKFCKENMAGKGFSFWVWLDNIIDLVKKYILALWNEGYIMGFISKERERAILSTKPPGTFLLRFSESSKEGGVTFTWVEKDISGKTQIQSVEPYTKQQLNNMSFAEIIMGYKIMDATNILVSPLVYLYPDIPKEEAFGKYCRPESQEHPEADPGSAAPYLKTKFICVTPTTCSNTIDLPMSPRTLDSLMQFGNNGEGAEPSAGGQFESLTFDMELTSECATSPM
Chain of Heat shock factor protein 1 (Homo sapiens) (Q00613 whole entry, looked up): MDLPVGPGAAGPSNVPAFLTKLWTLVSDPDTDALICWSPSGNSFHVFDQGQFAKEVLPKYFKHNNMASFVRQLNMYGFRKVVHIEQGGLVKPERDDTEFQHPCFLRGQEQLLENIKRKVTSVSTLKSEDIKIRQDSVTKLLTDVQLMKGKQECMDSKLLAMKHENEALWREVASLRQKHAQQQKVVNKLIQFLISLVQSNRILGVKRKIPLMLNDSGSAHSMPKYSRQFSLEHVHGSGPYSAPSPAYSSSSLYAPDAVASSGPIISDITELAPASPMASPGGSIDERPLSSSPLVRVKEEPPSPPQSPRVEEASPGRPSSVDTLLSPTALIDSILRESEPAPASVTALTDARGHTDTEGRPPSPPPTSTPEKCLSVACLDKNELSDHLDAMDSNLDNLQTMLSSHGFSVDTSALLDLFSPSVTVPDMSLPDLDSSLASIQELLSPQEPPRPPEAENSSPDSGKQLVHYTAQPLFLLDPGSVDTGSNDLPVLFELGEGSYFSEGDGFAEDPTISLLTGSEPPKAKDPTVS
Chain of Hypoxia-inducible factor 1-alpha (Homo sapiens) (Q16665 whole entry, looked up): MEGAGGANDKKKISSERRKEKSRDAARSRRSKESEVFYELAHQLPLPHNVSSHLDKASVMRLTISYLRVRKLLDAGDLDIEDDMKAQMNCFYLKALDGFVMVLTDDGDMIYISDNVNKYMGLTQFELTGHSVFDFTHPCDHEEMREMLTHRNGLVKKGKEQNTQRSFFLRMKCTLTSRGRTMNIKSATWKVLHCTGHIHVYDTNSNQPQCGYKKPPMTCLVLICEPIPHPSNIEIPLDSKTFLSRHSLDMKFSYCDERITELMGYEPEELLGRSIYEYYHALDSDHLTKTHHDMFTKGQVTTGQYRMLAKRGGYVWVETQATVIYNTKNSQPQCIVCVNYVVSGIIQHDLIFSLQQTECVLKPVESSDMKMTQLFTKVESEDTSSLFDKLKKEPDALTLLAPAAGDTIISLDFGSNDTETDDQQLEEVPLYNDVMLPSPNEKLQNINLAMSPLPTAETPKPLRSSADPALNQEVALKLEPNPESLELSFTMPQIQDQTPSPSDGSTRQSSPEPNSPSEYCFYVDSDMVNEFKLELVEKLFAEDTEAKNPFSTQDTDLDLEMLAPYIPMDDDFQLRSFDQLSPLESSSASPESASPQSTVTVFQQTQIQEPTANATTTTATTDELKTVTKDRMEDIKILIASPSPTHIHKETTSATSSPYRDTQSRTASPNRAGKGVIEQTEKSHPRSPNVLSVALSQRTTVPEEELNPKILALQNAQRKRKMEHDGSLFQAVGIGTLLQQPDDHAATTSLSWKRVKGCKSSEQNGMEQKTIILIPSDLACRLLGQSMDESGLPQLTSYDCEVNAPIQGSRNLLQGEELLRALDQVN
Chain of Hepatocyte nuclear factor 6 (Homo sapiens) (Q9UBC0 whole entry, looked up): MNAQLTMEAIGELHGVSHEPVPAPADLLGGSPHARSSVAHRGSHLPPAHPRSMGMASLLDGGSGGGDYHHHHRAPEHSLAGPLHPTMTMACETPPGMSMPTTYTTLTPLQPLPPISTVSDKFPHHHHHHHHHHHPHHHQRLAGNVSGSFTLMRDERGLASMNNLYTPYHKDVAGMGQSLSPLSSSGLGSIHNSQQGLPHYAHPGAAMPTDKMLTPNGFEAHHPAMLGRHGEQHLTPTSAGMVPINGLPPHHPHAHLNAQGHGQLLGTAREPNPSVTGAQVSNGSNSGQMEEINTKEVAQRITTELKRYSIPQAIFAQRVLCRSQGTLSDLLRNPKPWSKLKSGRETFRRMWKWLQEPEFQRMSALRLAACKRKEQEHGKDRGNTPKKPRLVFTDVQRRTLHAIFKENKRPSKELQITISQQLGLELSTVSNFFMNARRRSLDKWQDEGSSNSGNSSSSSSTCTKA

In the case of `C=CC(F)(C(F)(F)F)C(F)(F)C(F)(F)F` (stereo not drawn), the compound was classed as inactive in assay [1], in assay [2], in [3], in assay [4], in [5] and in assay [6]. The outcome in assay [7], in assay [8], in assay [9], in [10], in assay [11] and in [12] was inactive. For the same compound, the result in assay [13], in [14], in assay [15], in assay [16] and in [17] was inactive.
Usually AC50 stands for the concentration giving half of the maximal activity seen. With `C=CC(Cl)CCl` (stereo not drawn), the result in [1], in assay [2], in [3], in assay [4], in [5] and in assay [6] was inactive. Moreover, the outcome in assay [7], in assay [10], in assay [12], in assay [13], in assay [14] and in [16] was inactive. In addition, the result in assay [18] and in assay [17] was inactive. Also, the AC50 in assay [8] was 3.12 µM (active).
Regarding `CN(C1CCCCC1)C1CCCCC1`, the compound was classed as inactive in assay [1], in [2], in assay [3], in [4], in assay [5] and in assay [6]. Further, the outcome in [7], in assay [9], in assay [10], in assay [11], in assay [12] and in assay [13] was inactive. Besides, the compound was called inactive in [14], in assay [15], in [16], in [18] and in assay [17]. In addition, the AC50 in [8] is 31.7 µM (active).
With `CC(F)(F)CC(F)(F)F`, the outcome in assay [1], in [2], in assay [3], in assay [4], in [5] and in assay [6] was inactive. The compound was classed as inactive in [7], in [8], in assay [9], in [10], in assay [11] and in assay [12]. Further, the call in assay [19], in [13], in assay [14], in assay [15], in [16] and in [18] was inactive. Further, the compound was called inactive in assay [17].
With `C#CCOC(=O)/C=C(C)/C=C/CC(C)CCCC(C)C` (stereo not drawn), the compound was called inactive in assay [2], in assay [3], in [4], in assay [5], in assay [7] and in assay [8]. The compound was classed as inactive in assay [9], in assay [10], in assay [11], in assay [12], in [19] and in [13]. The result in assay [14], in assay [15], in assay [16], in assay [18] and in [17] was inactive.
With `CC(C)(C#N)N=NC(C)(C)C#N`, the result in assay [1], in assay [2], in assay [3], in assay [4], in assay [5] and in assay [6] was inactive. Also, the call in [7], in [9], in assay [10], in [11], in assay [12] and in assay [19] was inactive. In addition, the outcome in [13], in assay [14], in assay [15], in assay [16], in assay [18] and in assay [17] was inactive. In addition, in [8], the AC50 was 79.6 µM (active).
Turning to `CCOP(=S)(OCC)O/N=C(\C#N)c1ccccc1`, the compound was classed as inactive in assay [1], in assay [3], in assay [4], in assay [5], in [7] and in [10]. Also, the result in assay [11], in assay [12], in assay [19], in [13], in [14] and in [15] was inactive. Moreover, the result in assay [16], in assay [18] and in assay [17] was inactive. Besides, the half-maximal activity concentration (AC50) is 67.2 µM (active) in [2], 2.2 µM (active) in assay [8] and 7.85 µM (active) in assay [9].
